The panel holds about 83,000 compounds, 20% with a hit somewhere; the sample as a whole holds those more often.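 In brief: 96-well plates, 48 h treatment, single concentration, percent growth endpoint.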 Unmarked numbers belong to inactive results. Activity calls are given as the source filed them. How the source made its calls: active means growth percent below 10; inactive means the rest.
What was measured:
Assay in all cases: NCI-60 one-dose screen, 48 h (100 = growth as untreated, 0 = no growth, -100 = all killed)
Conditions in all cases: 10 µM unless noted
HCT-15 colon = tested on: HCT-15 colon
HT29 colon = tested on: HT29 colon
SNB-75 CNS = tested on: SNB-75 CNS
SNB-19 CNS = tested on: SNB-19 CNS
U251 CNS = tested on: U251 CNS
PC-3 prostate = tested on: PC-3 prostate
SK-MEL-5 melanoma = tested on: SK-MEL-5 melanoma
UACC-62 melanoma = tested on: UACC-62 melanoma
LOX IMVI melanoma = tested on: LOX IMVI melanoma
SK-MEL-28 melanoma = tested on: SK-MEL-28 melanoma

SMILES | growth (HCT-15 colon) | growth (HT29 colon) | growth (SNB-75 CNS) | growth (SNB-19 CNS) | growth (U251 CNS) | growth (PC-3 prostate) | growth (SK-MEL-5 melanoma) | growth (UACC-62 melanoma) | growth (LOX IMVI melanoma) | growth (SK-MEL-28 melanoma)
COc1cc(N2C(=O)[C@H](c3ccccc3)C2c2ccc(SC)cc2)cc(OC)c1OC (some centres undefined) | 1.35% (active) | -9.59% (active) | 69.4% | 30.8% | 7.35% (active) | 17.7% | -20.7% (active) | 7.64% (active) | 13.4% | 60.9%
O=C1NC(=O)c2c1c1c3ccccc3[nH]c1c1oc3ccc(F)cc3c21 | 55.1% | 81.9% | 41.3% | 89.4% | 83.4% | 45% | 53% | 46.1% | 66% | 90.6%
COc1cc(/C=C2\C(=O)N(c3c(Cl)cccc3Cl)c3ccccc32)cc(OC)c1OCCCCCCn1c2ccccc2c(=O)c2ccccc21 | 108% | 103% | 73.6% | 98.4% | 103% | 87.1% | 96.1% | 93.3% | 98.4% | 99%
N#C/C(=C\c1ccc(-c2ccc(Cl)cc2)o1)c1ccc(Cl)cc1 | 79.2% | 61.2% | 14% | 62% | 21.6% | 74.8% | 91.4% | 78.7% | 49.2% | 99.7%
C#CC#CC#CC#CC#CC#CC#CC#CCC1OCC(COC(=O)O[C@@H](C(=O)O[C@H]2C[C@@]3(O)[C@@H](OC(=O)c4ccccc4)[C@@H]4[C@]5(OC(C)=O)CO[C@@H]5C[C@H](O)[C@@]4(C)C(=O)[C@H](OC(C)=O)C(=C2C)C3(C)C)[C@@H](NC(=O)c2ccccc2)c2ccccc2)O1 (some centres undefined) | 66.8% | 5.02% (active) | -25.2% (active) | 18.9% | 17.9% | 19.4% | 23.4% | 22.3% | 26.9% | 59.2%
C[C@@H](CO)[C@@H]1CC[C@]2(C(=O)N3CCN(C)CC3)CC[C@]3(C)[C@H](CC[C@@H]4[C@@]5(C)CC[C@H](O)C(C)(C)[C@@H]5CC[C@]43C)[C@@H]12 | 44.3% | 17.6% | 91.4% | 68.7% | 24.1% | 64.1% | 82.9% | 78.3% | 38.7% | 106%
Cc1cccc(N2CCN(C(=S)c3ccc4c(c3)OCO4)CC2)c1 | 12.5% | 6.38% (active) | -21.4% (active) | 47.1% | 20.7% | 19.5% | 6.14% (active) | 29.1% | 32.8% | 54%
O=c1oc2c(cnc3ccccc32)cc1-c1cccs1 | 112% | 111% | 92% | 101% | 99.4% | 97.3% | 101% | 101% | 106% | 115%
Cc1nc2sc(C(=O)Nc3ccccc3)c(N)c2cc1C(=O)/C=C/c1ccccc1 | -32.1% (active) | -63.9% (active) | -14% (active) | -40.8% (active) | -71.7% (active) | 6.68% (active) | 11.7% | 0.799% (active) | -80% (active) | 30.9%
CCOC(=O)c1c2c(n3ccccc13)C(=O)c1ncccc1C2=O | 22.4% | 47.6% | 34.3% | 16.5% | 0.0106% (active) | 19.9% | -17.8% (active) | -25.8% (active) | 0.56% (active) | 28.9%
COc1cc(/C=C2\CN(S(=O)(=O)c3ccc(C)cc3)C/C(=C\c3cc(CN4CCCCC4)c(O)c(OC)c3)C2=O)cc(CN2CCCCC2)c1O | -86.1% (active) | -66.5% (active) | -83.9% (active) | -57.7% (active) | -89.6% (active) | -39.9% (active) | -88.9% (active) | -63.5% (active) | -74.5% (active) | -85.8% (active)
CC1O[C@@H]2C[C@@](O)([C@H]1O)n1c3ccccc3c3c4c(c5c6ccccc6n2c5c31)C(=O)NC4=O (some centres undefined) | 62% | 28.6% | 44.8% | 35% | 24.8% | 41.2% | 1.39% (active) | 9.56% (active) | 7.1% (active) | 69.1%
COC(=O)Cc1nc(C#N)c(N(C)C)o1 | 99.4% | 106% | 78.5% | 96.1% | 98.8% | 99.4% | 102% | 87.6% | 97.7% | 104%
C=C(CO)[C@@H]1CC[C@]2(COC3CCCCO3)CC[C@]3(C)[C@H](CC[C@@H]4[C@@]5(C)C=C(C=O)C(=O)C(C)(C)[C@@H]5CC[C@]43C)[C@@H]12 (some centres undefined) | -90.5% (active) | -83.6% (active) | -51.6% (active) | -83.8% (active) | -88.6% (active) | -82.5% (active) | -95.1% (active) | -76.7% (active) | -88.4% (active) | -71.3% (active)
CC1CN=C(c2cccc(-c3ccc(-c4ccccc4)o3)c2)N1 (centres undefined) | -57.5% (active) | -43.6% (active) | 58.7% | 25.8% | -24.3% (active) | 11.2% | -93.3% (active) | -62.2% (active) | -85.7% (active) | -76.3% (active)
COc1ccccc1NC(=O)c1ccc(/C=C/C(=O)c2nccn2C)cc1 | -30.3% (active) | -52.6% (active) | -3.01% (active) | -84.3% (active) | -74.6% (active) | -49.4% (active) | -97.1% (active) | -60.6% (active) | -82.5% (active) | -45.9% (active)
Cn1cc(-c2nonc2-c2c[nH]c3ccc(F)cc23)c2cc(Br)ccc21 | 30.4% | 20.9% | 45.5% | 58% | 41.4% | 44.2% | 76.6% | 52.9% | 9.44% (active) | 73.2%
Brc1ccc(-c2cnc3nonc3n2)cc1 | 54.8% | 70.2% | 96% | 88.2% | 92.5% | 57.1% | 48.5% | 51.7% | 38% | 104%
CCOC(=O)c1c(NC(=O)c2ccc(C(C)(C)C)cc2)sc2cc(O)ccc12 | 70.3% | 80.6% | 104% | 111% | 96.9% | 105% | 98.1% | 101% | 87% | 99.1%
COc1cc(C#Cc2ccc(=O)oc2C#Cc2ccccc2)cc(OC)c1OC | 61.4% | 43.4% | 77.1% | 92.9% | 83.8% | 86.2% | 56.7% | 80.3% | -61% (active) | 23.1%
S=c1ssnc1-c1cccs1 | 99% | 105% | 97.1% | 96.8% | 100% | 94.3% | 57.3% | 90.7% | 92.3% | 112%
CCN(CC)CCCNCc1cc(-c2ccccc2)nc2cc(Cl)ccc12 | 12.1% | -17.3% (active) | 70.8% | 68.9% | 11.5% | 37% | -76.9% (active) | -61.3% (active) | -20.6% (active) | -92.4% (active)
Nc1n[nH]c2ccc([C@@H]3Nc4cc5[nH]ncc5cc4[C@H]4C5CCC(C5)[C@@H]34)cc12 (some centres undefined) | 13.7% | 6.61% (active) | -9.87% (active) | 20.4% | 19% | 25.1% | 9.55% (active) | 33.8% | 25.4% | 60.1%
COc1ccc(C/C(C)=C(/c2ccc(OCCN3CCCCCC3)cc2)c2ccc(OC(=O)NCc3ccccc3)cc2)cc1 | 60.6% | 13.4% | 90.7% | 87.4% | 71.8% | 71.8% | 91.2% | 88.8% | 52.3% | 98.3%
COc1ccc(/C=C/C(=O)c2cc3c(N)c(C(=O)Nc4ccc(OC)cc4)sc3nc2C)cc1 | 20.6% | -18% (active) | 2.43% (active) | 16.3% | 20.2% | 32.3% | 9.81% (active) | 21.8% | 31.6% | 55.7%
CN1CCN(Cc2ccc(NC(=O)c3cncc(C#Cc4cnn5ccccc45)c3)cc2C(F)(F)F)CC1 | 0.133% (active) | 4.53% (active) | 13.6% | 5.8% (active) | 7.18% (active) | -4.22% (active) | 14.9% |  | -39.6% (active) | 25%
